The values that follow come from PubChem BioAssay (NCI).

Compounds without any hit were thinned out: in the full panel of roughly 79,000, 15% have a hit. Values without a mark were called inactive. Calls of active or inactive are those of the source. Rule as the data show it: active = growth inhibition above about 70%; inactive = the rest.

A short description of assay [1]: NCI Yeast Anticancer Drug Screen. Data for the rad50 strain (AID 155).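 Also: 0% = growth of vehicle-only cultures of the same strain.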 To be noted: S. cerevisiae rad50 strain growth inhibition, hits give high values. In short, it runs like this:
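Relative growth inhibition (compound vs vehicle) was measured in yeast with a defined repair-gene alteration.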

A short description of assay [2]: NCI Yeast Anticancer Drug Screen. Data for the mec2-1 strain (AID 157). The conditions noted are these: S. cerevisiae mec2-1 strain, hits give high values. In short, it runs like this: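 Compounds were applied to mec2-1 yeast cells. Their growth was then compared with that of vehicle-treated cultures to give growth inhibition.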
Assay [3] in a line: NCI Yeast Anticancer Drug Screen. Data for the sgs1 mgt1 strain (AID 161).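 Also: 0% = growth of cultures given vehicle only.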 The conditions noted are these: S. cerevisiae sgs1 mgt1 strain, hits give high values. The gist of the method:
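Compounds are added to genetically altered yeast, and growth is compared with cultures given vehicle alone to give percent inhibition.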

A short description of assay [4]: NCI Yeast Anticancer Drug Screen. Data for the cln2 rad14 strain (AID 165).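 Also: 0% = growth equal to vehicle treated cultures.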 To be noted: S. cerevisiae cln2 rad14 strain, hits give high values. The gist of the method: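 Strain: cln2 rad14 yeast, altered in cell cycle control and DNA damage repair. Read-out: growth inhibition vs vehicle.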
A short description of assay [5]: NCI Yeast Anticancer Drug Screen. Data for the bub3 strain (AID 167). The conditions noted are these: S. cerevisiae bub3 mutant strain, hits give high values. The gist of the method:
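Screening used yeast with an engineered genetic alteration affecting cell cycle control. Compound-exposed cultures were compared with vehicle cultures, and reduced growth was taken as inhibition.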

Assay [6] is described as follows: NCI Yeast Anticancer Drug Screen. Data for the mlh1 rad18 strain (AID 175). The conditions noted are these: S. cerevisiae mlh1 rad18 strain growth inhibition, hits give high values. The gist of the method:
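A repair-deficient yeast strain is exposed to test compound, and growth is scored relative to vehicle-treated controls.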

[7] abbreviates: at 5.0 µM (retest, dose inferred, filed as 0.5).
Setting [8] is: at 50.0 µM (retest, dose inferred, filed as 5.0).

Consider `c1cc[c]([Pb]([S]c2nc3ccccc3[nH]2)([c]2ccccc2)[c]2ccccc2)cc1`, for which the growth inhibition in assay [1] (setting [7]) is 99% (active); in assay [1] (setting [8]) it was 99% (active); in assay [1] (at 50.0 µM), 91.4% (active); in assay [2] (setting [7]) it was 100% (active); in assay [2] (setting [8]), 99% (active); in assay [2] (at 50.0 µM), 92.7% (active). Besides, the growth inhibition in assay [3] (setting [7]) was 99% (active); in assay [3] (setting [8]), 99% (active); in assay [3] (at 50.0 µM) it was 92.2% (active); in assay [4] (setting [7]), 99% (active); in assay [4] (setting [8]), 99% (active); in assay [4] (at 50.0 µM), 91.8% (active). Further, the growth inhibition in assay [5] (setting [7]) is 99% (active); in assay [5] (setting [8]), 99% (active); in assay [5] (at 50.0 µM) it was 91.3% (active); in assay [6] (setting [7]), 99% (active); in assay [6] (setting [8]) it was 99% (active); in assay [6] (at 50.0 µM), 90.3% (active).
As for `O=[N+]([O-])O.c1ccc([As+](c2ccccc2)(c2ccccc2)c2ccccc2)cc1`, the growth inhibition in assay [1] (setting [7]) is 26%; in assay [1] (setting [8]), 96% (active); in assay [1] (at 50.0 µM), 97% (active); in assay [2] (setting [7]), 43%; in assay [2] (setting [8]), 99% (active); in assay [2] (at 50.0 µM) it was 97.9% (active). Moreover, the growth inhibition in assay [3] (setting [7]) is 21%; in assay [3] (setting [8]), 98% (active); in assay [3] (at 50.0 µM) it was 97% (active); in assay [4] (setting [7]), 7%; in assay [4] (setting [8]) it was 92% (active); in assay [4] (at 50.0 µM) it was 97.6% (active). Further, the growth inhibition is 16% in assay [5] (setting [7]); 97% (active) in assay [5] (setting [8]); 97% (active) in assay [5] (at 50.0 µM); 24% in assay [6] (setting [7]); 96% (active) in assay [6] (setting [8]); 95.8% (active) in assay [6] (at 50.0 µM).
Regarding `COC1CC(C)C(OC)C2=CC(=O)C=C(NC(=O)/C(C)=C/C=C\C(C)C(OC(N)=O)/C(C)=C\C(C)C1OC)C2=O` (configuration not stated), the growth inhibition in assay [1] (setting [7]) is 93% (active); in assay [1] (setting [8]) it was 98% (active); in assay [1] (at 50.0 µM), 91.5% (active); in assay [2] (setting [7]), 97% (active); in assay [2] (setting [8]) it was 99% (active); in assay [2] (at 50.0 µM) it was 93% (active). The growth inhibition in assay [3] (setting [7]) is 97% (active); in assay [3] (setting [8]), 99% (active); in assay [3] (at 50.0 µM) it was 92.5% (active); in assay [4] (setting [7]), 89% (active); in assay [4] (setting [8]), 97% (active); in assay [4] (at 50.0 µM), 91.2% (active). Besides, the growth inhibition is 97% (active) in assay [5] (setting [7]); 99% (active) in assay [5] (setting [8]); 91.1% (active) in assay [5] (at 50.0 µM); 97% (active) in assay [6] (setting [7]); 98% (active) in assay [6] (setting [8]); 91.4% (active) in assay [6] (at 50.0 µM).
For `OCC1N2CCC(CC2)C1(O)O` (configuration not stated), the growth inhibition in assay [1] (setting [7]) was -2%; in assay [1] (setting [8]), 5%; in assay [1] (at 50.0 µM) it was -11.8%; in assay [2] (setting [7]), 2%; in assay [2] (setting [8]) it was -3%; in assay [2] (at 50.0 µM), -6.9%. The growth inhibition was -3% in assay [3] (setting [7]); 1% in assay [3] (setting [8]); 0.1% in assay [3] (at 50.0 µM); 2% in assay [4] (setting [7]); 2% in assay [4] (setting [8]); -16.1% in assay [4] (at 50.0 µM). Further, the growth inhibition in assay [5] (setting [7]) was 1%; in assay [5] (setting [8]), -4%; in assay [5] (at 50.0 µM), 34.5%; in assay [6] (setting [7]) it was -2%; in assay [6] (setting [8]), -4%; in assay [6] (at 50.0 µM) it was -12.7%.
Regarding `CCN1CCC(O)(c2ccc(Cl)cc2)C(C(=O)c2ccc(Cl)cc2)C1` (configuration not stated), the growth inhibition is -8% in assay [1] (setting [7]); 65% in assay [1] (setting [8]); 99% (active) in assay [1] (at 50.0 µM); 6% in assay [2] (setting [7]); 74% (active) in assay [2] (setting [8]); 97.8% (active) in assay [2] (at 50.0 µM). The growth inhibition is 3% in assay [3] (setting [7]); 67% in assay [3] (setting [8]); 98.8% (active) in assay [3] (at 50.0 µM); -7% in assay [4] (setting [7]); 93% (active) in assay [4] (setting [8]); 97.2% (active) in assay [4] (at 50.0 µM). Further, the growth inhibition is 18% in assay [5] (setting [7]); 80% (active) in assay [5] (setting [8]); 98.5% (active) in assay [5] (at 50.0 µM); 3% in assay [6] (setting [7]); 77% (active) in assay [6] (setting [8]); 98.5% (active) in assay [6] (at 50.0 µM).
As to `CC(=O)NC1C(O[C@H]2CC[C@@]3(C)C(CC[C@]4(C)C3CC=C3C5CC(C)(C)CC[C@]5(C(=O)O)CCC34C)C2(C)C)OC(CO)C(O)C1O` (some centres not stated), the growth inhibition in assay [1] (setting [7]) is 42%; in assay [1] (setting [8]), 98% (active); in assay [1] (at 50.0 µM), 91% (active); in assay [2] (setting [7]), 69%; in assay [2] (setting [8]) it was 99% (active); in assay [2] (at 50.0 µM), 92.8% (active). Moreover, the growth inhibition in assay [3] (setting [7]) was 44%; in assay [3] (setting [8]), 99% (active); in assay [3] (at 50.0 µM), 90.2% (active); in assay [4] (setting [7]), 74% (active); in assay [4] (setting [8]) it was 99% (active); in assay [4] (at 50.0 µM), 91% (active). Besides, the growth inhibition in assay [5] (setting [7]) was 77% (active); in assay [5] (setting [8]) it was 98% (active); in assay [5] (at 50.0 µM), 91.2% (active); in assay [6] (setting [7]) it was 48%; in assay [6] (setting [8]) it was 99% (active); in assay [6] (at 50.0 µM), 90% (active).
`CCOC(=O)CNC(=O)C1C2c3ccccc3C(c3ccccc32)C1C(=O)O` (configuration not stated): the growth inhibition is 3% in assay [1] (setting [7]); 38% in assay [1] (setting [8]); 90.3% (active) in assay [1] (at 50.0 µM); 3% in assay [2] (setting [7]); 40% in assay [2] (setting [8]); 95.4% (active) in assay [2] (at 50.0 µM). The growth inhibition in assay [3] (setting [7]) is 0%; in assay [3] (setting [8]) it was 39%; in assay [3] (at 50.0 µM) it was 96% (active); in assay [4] (setting [7]), 1%; in assay [4] (setting [8]), 25%; in assay [4] (at 50.0 µM) it was 95.9% (active). Besides, the growth inhibition was 1% in assay [5] (setting [7]); 45% in assay [5] (setting [8]); 94% (active) in assay [5] (at 50.0 µM); -1% in assay [6] (setting [7]); 32% in assay [6] (setting [8]); 98.5% (active) in assay [6] (at 50.0 µM).
Take `N=C(N)c1ccc(NN=Nc2cccc3c2Oc2ccccc2O3)cc1`: the growth inhibition is 48% in assay [1] (setting [7]); 89% (active) in assay [1] (setting [8]); 80% (active) in assay [1] (at 50.0 µM); 20% in assay [2] (setting [7]); 84% (active) in assay [2] (setting [8]); 78.1% (active) in assay [2] (at 50.0 µM). The growth inhibition is 32% in assay [3] (setting [7]); 90% (active) in assay [3] (setting [8]); 74.6% (active) in assay [3] (at 50.0 µM); 14% in assay [4] (setting [7]); 69% in assay [4] (setting [8]); 71% (active) in assay [4] (at 50.0 µM). Moreover, the growth inhibition is 10% in assay [5] (setting [7]); 80% (active) in assay [5] (setting [8]); 83.5% (active) in assay [5] (at 50.0 µM); 17% in assay [6] (setting [7]); 83% (active) in assay [6] (setting [8]); 70.2% (active) in assay [6] (at 50.0 µM).
On to `CC(=O)Nc1c2sscc-2n(C)c1=O`, for which the growth inhibition is 98% (active) in assay [1] (setting [7]); 99% (active) in assay [1] (setting [8]); 93.2% (active) in assay [1] (at 50.0 µM); 99% (active) in assay [2] (setting [7]); 100% (active) in assay [2] (setting [8]); 94.9% (active) in assay [2] (at 50.0 µM). Moreover, the growth inhibition in assay [3] (setting [7]) is 99% (active); in assay [3] (setting [8]), 99% (active); in assay [3] (at 50.0 µM) it was 94.6% (active); in assay [4] (setting [7]), 98% (active); in assay [4] (setting [8]) it was 99% (active); in assay [4] (at 50.0 µM), 93.2% (active). Also, the growth inhibition in assay [5] (setting [7]) was 97% (active); in assay [5] (setting [8]) it was 99% (active); in assay [5] (at 50.0 µM), 94% (active); in assay [6] (setting [7]) it was 99% (active); in assay [6] (setting [8]), 99% (active); in assay [6] (at 50.0 µM) it was 92.7% (active).
